Test [1] is described as follows: qHTS Assay for Identification of Small Molecule Agonists for NFkB Signaling Pathway. (AID 624478).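 Further: compounds tested together with TNF alpha at its EC50 of 10 pM; 0% is about no effect.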 Put shortly:
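Cells carrying an NFkB response element-driven beta-lactamase gene are co-treated with compound and 10 pM TNF alpha for 5 h, and reporter activity is then read as 460 and 530 nm fluorescence.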
(In qHTS, concentration-response curves come from the screen itself.)

The nature of test [2]: Cell Proliferation Assay against the TMD8 Cell Line (AID 651645).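 Further: cells exposed to compound for 48 h before reading.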 Particulars: TMD8 DLBCL cell line proliferation/viability; at 46.1 µM (top of the series). Put shortly: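 TMD8 ABC DLBCL cells, 500 per well in phenol red-free RPMI with 5% FBS, were treated with compound by pin transfer and incubated 48 hours at 37C, 5% CO2. Viability was read by CellTiter-Glo luminescence, normalised to DMSO (100%) and 9.2 uM bortezomib (0%).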

Test [3] in a line: Cell Proliferation Assay against the HBL1 Cell Line (AID 651646).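 Further: cells exposed to compound for 48 h before reading.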 Particulars: HBL1 DLBCL cells; at 46.1 µM (top of the series). A digest of the protocol:
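Luminescent ATP read-out (CellTiter-Glo) after 48 h compound exposure of HBL1 cells at 37 °C; percent activity was scaled between DMSO as 100% and 9.2 uM bortezomib (final) as 0%.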

Test [4] can be described thus: Cytotoxicity counterscreen for NFkB agonists and antagonists (AID 624476). Further: potency means the concentration at half of the fitted maximal effect. To be noted: NFkB reporter cell line viability counterscreen. For orientation: Counterscreens check selectivity or assay interference.
A short description of test [5]: qHTS Assay for Identification of Small Molecule Antagonists for NFkB Signaling Pathway. (AID 624479; calls by dose curve;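 further: pathway stimulated with TNF alpha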; further: potency means the concentration at half of the fitted maximal effect).
For test [6], the target named is Glutaminase kidney isoform, mitochondrial (Homo sapiens) (UniProt O94925). Nature of the test: qHTS for Inhibitors of Glutaminase (GLS): LOPAC Validation (AID 624146).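 Further: glutamate product detected by oxidase and peroxidase coupled Amplex red fluorescence gain; on the % scale 0 is the no-effect control and ±100 the full control effect; nearly all actives have a fitted effect of over 60% in size.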 A digest of the protocol: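 Assay buffer: 45 mM KH2PO4 pH 8.2, 0.02% Tween-20. hKGA acts on L-glutamine (1 mM solution added); product glutamate is reported by an oxidase/peroxidase Amplex Red coupling, with fluorescence taken at baseline and 30 min.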
Sequence of Glutaminase kidney isoform, mitochondrial (Homo sapiens) (O94925 whole entry, looked up, canonical isoform): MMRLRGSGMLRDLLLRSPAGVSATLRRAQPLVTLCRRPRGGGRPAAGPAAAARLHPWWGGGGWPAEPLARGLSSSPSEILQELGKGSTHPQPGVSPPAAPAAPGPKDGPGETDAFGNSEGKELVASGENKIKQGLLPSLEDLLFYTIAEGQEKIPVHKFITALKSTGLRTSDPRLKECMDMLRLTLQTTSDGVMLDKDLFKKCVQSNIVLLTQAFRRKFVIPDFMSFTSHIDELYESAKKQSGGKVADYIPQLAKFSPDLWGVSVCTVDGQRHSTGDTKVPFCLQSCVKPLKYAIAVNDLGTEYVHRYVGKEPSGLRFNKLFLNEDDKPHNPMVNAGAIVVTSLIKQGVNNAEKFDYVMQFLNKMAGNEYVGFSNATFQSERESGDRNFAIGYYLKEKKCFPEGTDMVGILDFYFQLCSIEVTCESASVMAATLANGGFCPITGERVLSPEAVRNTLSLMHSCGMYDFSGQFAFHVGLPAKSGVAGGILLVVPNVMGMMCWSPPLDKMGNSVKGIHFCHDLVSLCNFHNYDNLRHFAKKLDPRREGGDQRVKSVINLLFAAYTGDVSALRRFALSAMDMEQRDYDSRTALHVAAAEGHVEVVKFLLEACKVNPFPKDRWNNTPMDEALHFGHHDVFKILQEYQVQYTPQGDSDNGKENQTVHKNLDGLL

A short description of test [7]: qHTS of Trypanosoma Brucei Inhibitors: LOPAC Validation (AID 624147). Further: 0% is about no effect. From the text:
Members of the Trypanosomatidae family of parasitic protozoans cause a spectrum of diseases throughout the tropical and subtropical world. Sleeping sickness, caused by two subspecies of Trypanosoma brucei, is endemic to areas of sub-Saharan Africa, while Chagas' disease, a manifestation of Trypanosoma cruzi infection, is prevalent throughout Central and South America. In addition, many species of Leishmania are responsible for a range of cutaneous and visceral diseases, causing ulcers, destructive lesions and kalaazar, a lethal infection of the viscera. These diseases cause severe public health and economic burdens on populations that are often already caught in a tragic cycle of poverty, poor nutrition and disease. Collectively, parasites of the trypanosomatid family infect 30 million people worldwide (~500 million live in endemic areas), and account for ~130K deaths annually. Existing treatments have developed little in the past 50 years, and suffer from toxicity, poor efficacy and resistance; the goal of this project is to develop lead drugs that will be suitable for entry into pre-clinical trials.
Glycolysis in axenically cultured T. cruzi, representing the intracellular pathogenic stage, is also essential for these parasites. {Engel, 1987} This project aims to discover and optimize selective inhibitors of the glycolytic enzyme pyruvate kinase (PYK) from Trypanosoma brucei, the parasite that causes sleeping sickness. […]
2 uL of TbPYK/substrate buffer (columns 1-3, 5-48) are dispensed into Greiner white solid bottom 1536-well assay plates; column 4 receives only TEA buffer as 0x TbPYK controls. […] Kinase-Glo Plus reagent is added (3 uL) and plates incubated for 10 minutes, before being transferred to a ViewLux high-throughput CCD imager (PerkinElmer) wherein single end-point measurements of luminescence are acquired using a clear filter. […]

Test [8] concerns the target Glucagon-like peptide 1 receptor (Homo sapiens) (UniProt P43220). Nature of the test: qHTS of GLP-1 Receptor Agonists: LOPAC Validation (AID 624148).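 Further: luminescence from a luciferase reporter switched on by cAMP; 0% is about no effect; higher luminescence signal means agonism.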 Put shortly: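 Agonism scored as increased luciferase luminescence driven by cAMP in HEK293 clones carrying GLP-1R. Cells settled 12 hours, received compound for 4-6 hr at 37 deg C, 5% CO2, and were read after 12 min detection reagent at RT.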

Test [9] in a line: qHTS of Nrf2 Activators: LOPAC Validation (AID 624149). Further: 0% is about no effect. A digest of the protocol:
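ARE reporter activation measured in AREc32 firefly luciferase cells after 24 hr compound exposure; Steady-Glo luminescence.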

Test [10] is described as follows: HTS Assay for Allosteric Antagonists of the Human D2 Dopamine Receptor: Hit Validation in HTRF (AID 624455).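 Further: stable D1 dopamine receptor cell line scored for blocking the D1 response; on the % scale 0 is the no-effect control and ±100 the full control effect.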 Put shortly:
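Signal from an HTRF read-out in D1-expressing stable cells gave hit activity as inhibition of the D1 response.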
(In TR-FRET formats the signal depends on donor and acceptor labels being close together.)

Structures are written as SMILES. Records with an inconclusive call do not appear. Activity calls are given as the source filed them. Unless noted, the call rests on the fitted dose curve; in most records, active means well fitted curve in the direction sought with a large enough effect; inconclusive means small, poorly fitted or top-dose-only effect, or another doubt; inactive means no such curve, though single readings can be large; an effect the other way counts as inactive or inconclusive.

Sequence of Glucagon-like peptide 1 receptor (Homo sapiens) (P43220 whole entry, looked up): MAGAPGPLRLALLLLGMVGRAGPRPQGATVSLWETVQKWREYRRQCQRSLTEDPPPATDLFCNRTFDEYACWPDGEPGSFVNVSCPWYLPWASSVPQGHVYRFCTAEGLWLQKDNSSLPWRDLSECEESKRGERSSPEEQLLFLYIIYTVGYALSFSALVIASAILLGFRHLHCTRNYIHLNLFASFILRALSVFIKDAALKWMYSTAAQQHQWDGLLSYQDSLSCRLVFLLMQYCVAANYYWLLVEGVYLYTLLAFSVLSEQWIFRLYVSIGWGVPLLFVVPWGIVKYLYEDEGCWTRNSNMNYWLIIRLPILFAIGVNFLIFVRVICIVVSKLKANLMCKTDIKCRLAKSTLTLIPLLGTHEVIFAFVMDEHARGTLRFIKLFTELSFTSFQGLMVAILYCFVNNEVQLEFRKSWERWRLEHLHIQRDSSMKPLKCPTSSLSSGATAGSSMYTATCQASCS

Take `N#Cc1ccc(COC[C@H]2O[C@@H](n3c(NCc4ccc(Cl)c(Cl)c4)nc4c(N)ncnc43)[C@@H](O)[C@@H]2O)cc1`: the compound was called inactive in test [1]. For the same compound, the viability (% of control) in test [2] is 1.09%. Besides, the viability, percent of control in test [3] worked out at 17.4%.
In the case of `Cn1c(Nc2ccc(C(F)(F)F)cc2)nc2cc(Oc3ccnc(-c4ncc(C(F)(F)F)[nH]4)c3)ccc21`, the Potency in test [4] was 20.9 µM (active); in [5] it was 1.33 µM (active). The compound was called inactive in test [1]. Also, the viability (% of control) in test [2] is 15.6%. Besides, the viability, percent of control in [3] worked out at 33%.
Consider `COc1ccc2cc([S+]([O-])Cc3ncc(C)c(OC)c3C)nc2c1`, for which the outcome in [6], in test [7], in test [8], in [9] and in test [10] was inactive.
For `CN[C@H](CC(C)C)C(=O)N[C@H]1C(=O)N[C@@H](CC(N)=O)C(=O)N[C@@H]2C(=O)N[C@H]3C(=O)N[C@H](C(=O)N[C@H](C(=O)O)c4cc(O)cc(O)c4-c4cc3ccc4O)[C@H](O)c3ccc(c(Cl)c3)Oc3cc2cc(c3O[C@@H]2O[C@H](CO)[C@@H](O)[C@H](O)[C@@H]2O[C@H]2C[C@](C)(N)[C@H](O)[C@H](C)O2)Oc2ccc(cc2Cl)[C@H]1O`, the call in test [6], in test [7], in [8], in test [9] and in test [10] was inactive.
For the compound `O=c1[nH]c(=O)n([C@H]2C[C@@H](O)[C@@H](CO)O2)cc1C=CBr`, the compound was classed as inactive in test [6], in test [7], in [8], in test [9] and in test [10].
For `COc1cc(C)c(Sc2cnc(NC(=O)c3ccc(CNC(C)C(C)(C)C)cc3)s2)cc1C(=O)N1CCN(C(C)=O)CC1` (configuration not stated), the result in test [1] was inactive. For the same compound, the Potency in test [5] is 26.6 µM (active). The viability (% of control) in test [2] turned out to be 18.7%. Moreover, the viability, percent of control in test [3] was 12.9%.
As to `COc1cc2c(cc1OC)[C@@H]1C(=O)c3ccc4c(c3O[C@@H]1CO2)C=CC(C)(C)O4`, the Potency in test [4] was 26.4 µM (active). In [1], the outcome was inactive. Moreover, the Potency entry in test [5] is “inactive”. Besides, the viability (% of control) in test [2] was 2.43%. Also, the viability, percent of control in [3] came out at 18.7%.
